According to PubChem BioAssay (Tox21):
Where “and” joins values, the source holds several entries; their conditions need not be identical. Equal values may be shown once. Records with an inconclusive call do not appear. More than one record can exist for a structure, and the calls need not agree. Calls of active or inactive are those of the source. The rule behind the calls is not given here.
% is set by controls: 0 for no effect and ±100 for the full control effect; potency is the fitted concentration of half-maximal effect.

Assay: qHTS assay to identify small molecule antagonists of the estrogen related receptor signaling pathway with the pleiotropic PPARgamma coactivator (PGC) from Tox21 10K library (AID 1224841); note: actives are mostly falling curves and most rising ones were filed inactive; nearly all actives have a fitted effect of over 50% in size
Conditions: PGC/ERR reporter cell line, ONE-Glo luciferase, 18 h; series mostly up to 92.4 µM; activity, negative = inhibition: at the top concentration
From the text: U.S. Tox21 Program National Center for Advancing Translational Sciences [NCATS] NIH Chemical Genomics Center [NCGC] U.S. Environmental Protection Agency [EPA] National Institutes of Environmental Health Sciences [NIEHS] National Toxicology Program [NTP] U.S. Food and Drug Administration [FDA] Tox21 Assay Overview: Estrogen related receptors (ERRs), the first orphan nuclear receptors discovered, play an important role in the control of cellular energy metabolism. ERRs are required for high-energy production in response to the environmental challenges. The pleiotropic PPARgamma coactivator (PGC) is a major partner of ERR and a key regulator in energy homeostasis. Together they have been implicated in the etiology of metabolic disorders such as Type 2 diabetes and metabolic syndrome. ERR-alpha was also identified as an adverse marker for breast cancer progression; ERR-alpha-positive tumors have a poor prognosis. To screen and to identify environmental compounds that perturb the ERR and PGC/ERR signaling pathways could provide valuable information for potential therapeutic or preventive measures in the treatment of metabolic disease. For identifying PGC/ERR antagonists, PGC/ERR cell line (provided by NTP) has been used to screen Tox21 10K library.
Tox21 Assay Protocol Summary: The PGC/ERR cells were dispensed at 2,000 cells/5 ul/well in 1536-well white plates using a Multidrop dispenser. After the assay plates were incubated at a 37 C/5% CO2 incubator for 6 hours, 23 nL of compounds dissolved in DMSO, positive and negative controls or DMSO only was transferred to the assay plate by a pin tool. The plates were incubated at 37 C for 18 hours. 4 ul/well of One-Glo reagent was added into the assay plates using a Flying Reagent Dispenser. After 30-minute incubation at room temperature, the luminescence intensity in the plates was measured using a ViewLux plate reader.
For `CCC[CH2][Sn]([CH2]CCC)([CH2]CCC)[O][Sn]([CH2]CCC)([CH2]CCC)[CH2]CCC`, the activity, negative = inhibition was 332% [at 8.39 µM] (inactive). In the case of `CNC(=O)O/N=C(\C)C(C)S(C)(=O)=O` (stereo not given), the “activity, negative = inhibition” value is reported as -14.3% [at 872 µM] (inactive). In the case of `CC(Cc1ccc(OCC(=O)O)cc1)NCC(O)c1csc(C(F)(F)F)n1` (stereo not given), the “activity, negative = inhibition” value is reported as 3.29% (inactive). With `CNC(=O)/C=C(\C)OP(=O)(OC)OC` the “activity, negative = inhibition” value was 3.56% (inactive). In the case of `ClSC(Cl)(Cl)Cl`, the “activity, negative = inhibition” value is reported as 8.07% (inactive). In the case of `C=CC(=O)[O][Sn]([CH2]CCC)([CH2]CCC)[CH2]CCC`, the Potency is reported as 13.7 µM (active). For `CCCCN(CCCC)C(=S)[S-].CCCCN(CCCC)C(=S)[S-].[Ni+2]`, the Potency was 0.237 µM (active). In the case of `Brc1cccc(-c2ccccc2)c1`, the “activity, negative = inhibition” value is reported as 3.87% (inactive). In the case of `c1ccc2c(c1)cc1ccc3cccc4ccc2c1c34`, the “activity, negative = inhibition” value is reported as 98.1% (inactive). In the case of `O=C(CCCCl)c1ccc(F)cc1`, the “activity, negative = inhibition” value is reported as 33.8% [at 42.5 µM] (inactive). In the case of `Oc1cc(Cl)c(Cl)c(Cl)c1Cl`, the Potency is reported as 21.2 µM (active). With `CCCCN(CCCC)C(=S)S` the “activity, negative = inhibition” value was -15.3% (inactive). With `c1ccc(N=NNc2ccccc2)cc1` the Potency was “inactive”. With `COP(=O)(OC)Oc1ccc([N+](=O)[O-])cc1` the Potency was 21.7 µM (active). In the case of `Fc1ccc(C(OCCN2CCN(CCCc3ccccc3)CC2)c2ccc(F)cc2)cc1`, the Potency is reported as 11.9 µM (active). In the case of `CC(=O)[O][Sn]([c]1ccccc1)([c]1ccccc1)[c]1ccccc1`, the Potency is reported as 0.545 µM (active). In the case of `Cc1cc(C2CC2)nc(Nc2ccccc2)n1`, the “activity, negative = inhibition” value is reported as 10.2% (inactive). For `CCOC(=O)CCN(SN(C)C(=O)Oc1cccc2c1OC(C)(C)C2)C(C)C`, the Potency was 30.6 µM (active). For `O=c1[nH]c2cc(Cl)ccc2n1C1CCNCC1`, the “activity, negative = inhibition” value was -1.53% [at 42.5 µM] (inactive). For `Brc1ccc(Oc2ccc(Br)cc2Br)c(Br)c1`, the “activity, negative = inhibition” value was 44.8% (inactive). In the case of `ClC1(Cl)C2(Cl)C3(Cl)C4(Cl)C(Cl)(Cl)C5(Cl)C3(Cl)C1(Cl)C5(Cl)C24Cl` (stereo not given), the “activity, negative = inhibition” value is reported as 2.57% (inactive). In the case of `COC(=O)C(C)N(C(=O)c1ccco1)c1c(C)cccc1C` (stereo not given), the “activity, negative = inhibition” value is reported as -13.6% (inactive). For `CN1CCc2cc3c(cc2C1O)OCO3` (stereo not given), the “activity, negative = inhibition” value was -1.76% (inactive). For `Oc1ccc(Cl)c(Cl)c1`, the “activity, negative = inhibition” value was 14.2% (inactive). With `O=C(Nc1ccc(F)cc1F)c1cccnc1Oc1cccc(C(F)(F)F)c1` the “activity, negative = inhibition” value was 16.7% (inactive). In the case of `Cc1c([N+](=O)[O-])cc2c(c1[N+](=O)[O-])C(C)(C)CC2(C)C`, the Potency is reported as 30.6 µM (active). In the case of `CCCCON=O`, the Potency is reported as 49.8 µM (active). For `CC(Cc1ccc2c(c1)OCO2)NO` (stereo not given), the “activity, negative = inhibition” value was 1.93% (inactive). In the case of `ClCBr`, the “activity, negative = inhibition” value is reported as 1.36% (inactive). For `Nc1cc(Cl)ccc1Cl`, the “activity, negative = inhibition” value was -21% (inactive). For `COP(=O)(OC)O/C(=C\Cl)c1cc(Cl)c(Cl)cc1Cl`, the Potency was 5.45 µM (active). With `CCC[CH2][Sn]([CH2]CCC)([CH2]CCC)[CH2]CCC` the “activity, negative = inhibition” value was 111% (inactive). In the case of `CCCCCCCCCCCCCCn1cc[n+](C)c1`, the Potency is reported as 24.4 µM (active) and 24.1 µM (active) and inactive. With `COc1nc(C)nc(NC(=O)NS(=O)(=O)c2ccccc2Cl)n1` the “activity, negative = inhibition” value was -1.1% (inactive). In the case of `BrCC(Br)(Br)Br`, the “activity, negative = inhibition” value is reported as -1.91% (inactive). For `O=NN(CCO)CCO`, the “activity, negative = inhibition” value was -16.9% (inactive). For `O=Cc1ccccc1`, the “activity, negative = inhibition” value was -2.61% (inactive). For `CCCCCCC[CH2][Sn]([Cl])([Cl])[CH2]CCCCCCC`, the Potency was 27.3 µM (active). For `CC(C)N(C(=O)CCl)c1ccccc1`, the Potency was 9.69 µM (active) and 6.11 µM (active). With `CCCCCON=O` the Potency was 30.7 µM (active).
